Among all 200,000 compounds or so, about 18,000 (9%) were called active. What follows is part of a selection rich in actives, with near analogues and random picks from the rest. Values without a mark were called inactive. Cut-off read from the data, not from the text of the source: active = inhibition above about 50%; inactive = the rest.
Test: Leishmania major promastigote growth inhibition, primary screen (AID 1063);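 note: promastigotes grown with compound for 44 hours at 28 °C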
Conditions: Leishmania major promastigotes, resazurin fluorescence viability; at 10 µM; stronger effect = higher value

SMILES | inhibition
Fc1ccc2nc(N3CCCCC3)sc2c1 | 2.6%
O=C(CCNC(=O)Cn1ccc2ccccc2c1=O)NCCC1=CCCCC1 | -3.42%
COc1ccc(C=Nc2cccc3ncccc23)cc1 | -0.39%
c1ccc(CCn2nnnc2CN2CCN(C3CCCC3)CC2)cc1 | 85.5% (active)
O=C(CCN1C(=O)C2C3C=CC(C3)C2C1=O)Nc1ccccc1F (stereo not drawn) | -3.49%
Cn1cc([N+](=O)[O-])c(C(=O)Nc2cnn(Cc3ccc(F)cc3)c2)n1 | 98.6% (active)
NS(=O)(=O)c1ccc(NC(=O)COC(=O)C2(c3ccc(F)cc3)CCCC2)cc1 | 70.2% (active)
COc1ccc(-c2cc(C(F)(F)F)nc(SCC(=O)Nc3ccc4c(c3)OCO4)n2)cc1OC | 0.67%
CCOc1cc2[nH]c(=O)n(Cc3ccc(C(=O)NCCCN4CCCC4=O)cc3)c(=O)c2cc1OCC | -1.97%
Cc1nc(C)c(C(=O)N(c2ccc(C)c(C)c2)C(C(=O)NCc2ccco2)c2ccccc2)s1 (stereo not drawn) | -1.53%
O=C(CSc1nnc(-c2c[nH]c3ccccc23)n1-c1ccc(F)cc1)NCc1ccco1 | 52.5% (active)
Cc1ccc(F)cc1NC(=O)c1ccc2c(c1)OCO2 | -6.66%
O=C(CCN1C(=O)c2ccccc2C1=O)Nc1ccncc1 | -8.03%
c1ccc(C(c2ccccc2)N2CCN(Cc3nnnn3C3CCCCC3)CC2)cc1 | 9.22%
Cc1ccc(NC(=O)c2cccnc2C(=O)Nc2ccc(C)cc2)cc1 | -1.85%
COc1cc(CN(C)Cc2nc3cc(C(F)(F)F)ccc3c(=O)[nH]2)ccc1OC(F)F | 8.36%
O=C(COC(=O)CNC(=O)c1ccccc1F)NCC(F)(F)F | -0.59%
COc1ccc(NC(C)=O)cc1NC(=O)CN1CCN(C2c3ccccc3-c3ccccc32)CC1 | 84% (active)
CC(C)C(=O)Nc1oc(-c2ccccc2)cc1C#N | 0.64%
COc1cc(NC(=O)c2cc([N+](=O)[O-])ccc2Br)ccc1NC(=O)c1ccco1 | 99% (active)
O=C(Nc1ccc(C(=O)O)cc1)/C(=C/c1ccc([N+](=O)[O-])cc1)NC(=O)c1ccccc1 | -2.56%
CSc1ncccc1C(=O)OCc1ccc(Br)cc1 | -1.11%
Cc1ccc2[nH]c(=O)c(CN3CCCCC3)c(-c3ccccc3)c2c1 | 6.53%
CCNC(=O)COC(=O)/C=C/c1c(C)nn(Cc2cccc(OC)c2)c1Cl | -3.81%
COc1cc(OC)c(C(=O)N2CCCC2)cc1OC | -1.38%

SMILES | inhibition
O=C(CSc1ccc(/C=N/NC(=O)c2cccc(F)c2)o1)Nc1ccccc1 | -5.63%
COc1ccccc1-n1c(=S)[nH]c2c(sc(=S)n2-c2ccc(C)cc2C)c1=O | -6.57%
Cc1ccc(/C=N/NC(=O)C2=NNC(c3ccccc3)(c3ccccc3)C2)c(O)c1 | 100% (active)
CN(C)CCCCCN(C)Cc1cc2ccccc2o1 | 11.6%
Cc1ccc(NC(=O)CN2CCCCC2)c2c1CC(C)(C)O2 | 3.82%
Clc1ccc(-n2nnnc2-c2cnc(-c3ccccn3)nc2-c2cccs2)cc1 | 61.2% (active)
O=C(CSc1ccsc1[N+](=O)[O-])N1CCCCC1 | 14.2%
Cc1cc([N+](=O)[O-])nn1CC(=O)Nc1ccc(Cc2ccncc2)cc1 | -0.44%
CCOC(=O)CNC(=O)CSc1ccc2nnc(-c3cccnc3)n2n1 | 4.24%
COCc1c(C(=O)N/N=C/C2CC=CCC2)nnn1-c1nonc1N (stereo not drawn) | -6.32%
CCC1(CC)NC(=O)N(Cc2nc3ccccc3s2)C1=O | -8.89%
COc1ccc(NC(=O)COC(=O)c2ccncc2)c(OC)c1 | -3.38%
Cc1onc(C(=O)NCc2ccc(F)cc2)c1[N+](=O)[O-] | -5.34%
O=C(NNC(=S)NCCCN1CCOCC1)c1ccncc1 | -2.18%
CCOC(=O)N1CCN(C(c2cccnc2)c2ccc3cccnc3c2O)CC1 (stereo not drawn) | 100% (active)
COc1ccc(NC(=O)c2ccccc2[N+](=O)[O-])cc1OC | 59.4% (active)
CCN(CC)c1ccc2cc(C(=O)O)c(=O)oc2c1 | 22.2%
COC(=O)c1cc(NC(=O)c2cccnc2)ccc1N1CCOCC1 | -4.83%
COc1ccc(/C=N/NC(=O)c2ccc(Cl)cc2)cc1COC(C)=O | -8.12%
O=Cc1ccc(OCc2cn3ccccc3n2)cc1 | -8.44%
Cc1ccc(NC(=O)CSc2nnc(COc3ccccc3C)o2)cc1 | -2.82%
CCOc1cc(N2CCOCC2)c(OCC)cc1NC(=O)C1=NN(c2cccc(C)c2)C(=O)CC1 | 13.6%
CCOC(=O)c1sc(=NC(=O)/C=C/c2cccs2)n(C)c1C | -7.45%
COC(=O)c1ccccc1NS(=O)(=O)c1ccc2[nH]c(=O)[nH]c2c1 | 86.2% (active)
COc1cccc(-c2cc(C(=O)N/N=C/c3ccc(OC)c(COC(C)=O)c3)c3ccccc3n2)c1 | 10.4%

SMILES | inhibition
COCCNC(=O)c1ccc(-n2c(SCc3cccnc3)nc3ccccc3c2=O)cc1 | -2.65%
CCOc1ccc(C(=O)Nc2nccs2)cc1[N+](=O)[O-] | 48.5%
Cn1c(-c2sccc2OCc2cccc(C(F)(F)F)c2)n[nH]c1=S | 14.1%
O=C(CN1C(=O)CC(c2ccccc2)S(=O)(=O)c2ccccc21)NC1CCCC1 (stereo not drawn) | 5.62%
COc1ccc(NS(=O)(=O)c2cc(NC(=O)CC(=O)c3ccc([N+](=O)[O-])cc3)ccc2C)cc1 | 68.3% (active)
CCCC1NC(=S)NC(C)=C1C(C)=O (stereo not drawn) | -12.4%
Cc1ccccc1OCC(O)CN1CCN(c2ccccn2)CC1 (stereo not drawn) | 3.89%
CCn1c(SCC(=O)Nc2nccs2)nnc1-c1ccco1 | 0.22%
CCC(C)(C)NC(=O)C(c1cccc(OC)c1OC)N(CC(C)C)C(=O)CCC(=O)Nc1cc(C)on1 (stereo not drawn) | 9.34%
CC(=O)n1c(C=Nc2ccccc2)c(O)c2ccccc21 | 4.07%
CCCC1=Nc2cc(C(=O)NCc3ccco3)ccc2Sc2ccccc21 | 91.3% (active)
CC(C)n1c(-c2ccncc2)n[nH]c1=S | -1.76%
Cc1cccc(/C=N/NC(=O)CNc2cccc3ccccc23)n1 | 1.6%
O=C1c2ccccc2S(=O)(=O)N1CC(O)Cn1c2ccccc2c2ccccc21 (stereo not drawn) | -4.57%
CCOC(=O)c1c(C)[nH]c(C2=NNC(=NC(C)COC)SC2)c1C (stereo not drawn) | 8.5%
COc1ccc(-c2nn(-c3ccccc3)cc2CN2CCCO2)c(F)c1 | 13%
COc1ccccc1N1CCN(/N=C\C(Br)=C\c2ccccc2)CC1 | -5.39%
COc1ccc(-c2nn(-c3ccccc3)cc2/C=C\C(=O)N2CCOCC2)cc1[N+](=O)[O-] | 12.4%
COc1cc(/C=N/NC(=S)Nc2cccnc2)cc(OC)c1O | -1.76%
O=C(NCc1ccncc1)C(=O)NCc1ccco1 | -7.02%
CCc1ccc(CN2C(=O)c3ccccc3C2C(=O)NCC2CCCO2)cc1 (stereo not drawn) | 5.61%
CCn1ccnc1CN1CCCC(C(=O)c2ccc3c4c(cccc24)CC3)C1 (stereo not drawn) | 40%
COc1ccc(CCN2C(=O)c3[nH]nc(-c4ccccc4O)c3C2c2ccc(C)cc2)cc1OC (stereo not drawn) | 75% (active)
CCOc1ccc(CN(Cc2ccco2)S(=O)(=O)c2ccc(-n3cnnn3)c(OC)c2)cc1 | 95.5% (active)
Cc1ccc(-c2csc(NC(=O)Cn3[nH]c(=O)c4ccccc4c3=O)n2)cc1 | 5.27%

SMILES | inhibition
Cc1ccc(N2C(=O)C3CC3C2=O)cc1 (stereo not drawn) | -5.37%
CCOc1cc(NC(=S)NCc2ccco2)c(OCC)cc1NC(=O)c1ccco1 | -3.82%
Cc1ccc(C(=O)OCC(=O)NCc2ccc3c(c2)OCO3)s1 | -5.96%
CCN(CCn1cccn1)Cc1cn[nH]c1-c1ccc(OC)cc1F | 2.85%
Cc1ccc(Nc2nc(-c3sc(NC(=O)c4ccccc4)nc3C)cs2)cc1 | 15.7%
COc1ccc(C2=NN(C(=O)CCC(=O)O)C(c3cccs3)C2)cc1OC (stereo not drawn) | -5.57%
O=C1Nc2ccc([N+](=O)[O-])cc2C1=Nc1cccc(CO)c1 | 51% (active)
CCOC(=O)Cc1csc(NC(=O)Nc2ccccc2)n1 | 0.22%
COc1ccc(C2=NN(c3nc4ccccc4s3)C(=O)C2)cc1 | -7.22%
CCOC(=O)NC(=O)/C(C#N)=C\c1ccccc1 | -7%
c1nnc2c3c4c(sc3ncn12)CCC4 | -5.73%
CCOC(=O)CN(C)Cc1c[nH]c2ccccc12 | -1.3%
O=C(c1ccc2c(c1)OCO2)N1CCOCC1 | -6.99%
COc1ccc(-c2[nH]ncc2CN(C)Cc2cc(C)[nH]n2)c(F)c1 | -3.28%
Clc1ccc(-c2cc(C3CCNCC3)[nH]n2)c(Cl)c1 | 94.3% (active)
CC1(C)CC(=O)CC2(C1)NCC(c1ccccc1Cl)c1c2[nH]c2ccccc12 (stereo not drawn) | 53.5% (active)
COc1cccc(NC(=O)COC(=O)CCOc2ccccc2OC)c1 | -0.7%
COc1cc(CNCCN(C)C)ccc1OCc1c(F)cccc1Cl | 66.6% (active)
Cc1cc(C)c(C#N)c(N2CCC(C(N)=O)CC2)n1 | -0.97%
Nc1ccc(C(=O)NCc2ccccc2)cc1 | -6.94%
O=C(N/N=C/C=C/c1ccco1)c1cccs1 | -2.33%
CCC(=O)c1ccc(OCC(O)Cn2nc(C)c(C(C)=O)c2C)cc1 (stereo not drawn) | -1.66%
O=C(CN(c1cccc(Cl)c1)S(=O)(=O)c1ccccc1)NN=C1CCCC1 | 12.4%

Reference: PubChem BioAssay AID1063 (University of Pittsburgh Molecular Library Screening Center, 2008)
